PubChem BioAssay
Active and inactive are the calls of the source. Unless noted, how the calls were made is not given here.

Experiments:
[1] = compound effects on lung adenocarcinoma cell viability – A549, calcein-AM fluorescence, 48 h, basal, profiling panel (AID 1162); details: higher = more signal; further: test concentration not given here
[2] = compound effects on differentiated 3T3-L1 adipocyte viability – cell-based, 3T3-L1 adipocytes, calcein-AM fluorescence, 48 h, basal, profiling panel (AID 1163); details: 3T3-L1 adipocytes viability, higher = more signal; further: test concentration not given here
[3] = compound effects on hepatocellular carcinoma cell viability – HepG2, calcein-AM fluorescence, 48 h, basal, profiling panel (AID 1164); details: higher = more signal; further: test concentration not given here
[4] = compound effects on multiple myeloma cell viability – MM1S, calcein-AM fluorescence, 48 h, basal, profiling panel (AID 1165); details: higher = more signal;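 further: viability of MM1S multiple myeloma cells under basal unstimulated conditions; test concentration not given here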
[5] = calcein-AM signal in unstimulated myeloma cells – cell-based, calcein-AM fluorescence, 48 h, PK04 Diversity Set, profiling panel (AID 1166); details: RPMI8226 myeloma viability, higher = more signal;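 further: cells grown under basal conditions without added stimulus; test concentration not given here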
[6] = JC-1 mitochondrial signal, unstimulated HepG2 cells – cell-based, JC-1 fluorescence, 24 h, 100 nL compound, profiling panel (AID 1167); details: HepG2 mitochondrial potential, higher = more signal; further: test concentration not given here
[7] = JC-1 mitochondrial signal, unstimulated adipocytes – cell-based, JC-1 fluorescence, 3T3-L1 adipocytes, 24 h, 100 nL compound, profiling panel (AID 1168); details: JC-1 mitochondrial fluorescence, higher = more signal, called active from +8 up or from −8 down; further: test concentration not given here
[8] = JC-1 mitochondrial signal, unstimulated myeloma cells – cell-based, JC-1 fluorescence, RPMI8226, 24 h, 100 nL compound, profiling panel (AID 1169); details: JC-1 mitochondrial potential fluorescence, higher = more signal; further: test concentration not given here
[9] = JC-1 mitochondrial signal, unstimulated MM1S myeloma – cell-based, JC-1 fluorescence, 24 h, 100 nL compound, profiling panel (AID 1170); details: MM1S mitochondrial potential, higher = more signal; further: test concentration not given here
[10] = resazurin metabolic signal in A549 cells – cell-based, resazurin fluorescence, 24 h, PK04 Diversity Set, profiling panel (AID 1171); details: A549 viability, higher = more signal, called active from +8 up or from −8 down; further: test concentration not given here
[11] = resazurin metabolic signal in HepG2 cells – cell-based, resazurin fluorescence, 24 h, PK04 Diversity Set, profiling panel (AID 1172); details: HepG2 viability, higher = more signal; further: test concentration not given here
[12] = budding yeast growth changes without added modifier – OD600, strain BY4716, 24 h, basal condition, primary screen (AID 1173); details: S. cerevisiae BY4716 growth, OD600, 24 h; higher = more signal, called active from +8 up or from −8 down
[13] = viability profiling in MM1S myeloma cells – cell-based, resazurin fluorescence, basal, 24 h, PK04 Diversity Set, profiling panel (AID 1174); details: higher = more signal, called active from +8 up or from −8 down; further: test concentration not given here
[14] = biological target: Dihydroorotate dehydrogenase (quinone), mitochondrial (Plasmodium falciparum (isolate 3D7)) (UniProt Q08210); assay: inhibition of P. falciparum DHODH – biochemical, C-terminal His tag, absorbance 600 nm, primary screen (AID 1175); details: PfDHODH enzyme, DCIP absorbance 600 nm; higher = more signal, called active from +8 up or from −8 down;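 further: recombinant parasite enzyme with a five histidine tag at its C terminus; test concentration not given here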
[15] = inhibition of PAO1 biofilm formation – strain PAO1, LB-PBS medium, absorbance 600 nm, primary screen (AID 1176); further: test concentration not given here; details: P. aeruginosa PAO1 growth/biofilm, A600, 12 h; higher = more signal
[16] = growth modulation of vineyard yeast isolate – strain RM11-1a, OD600, basal, 24 h, primary screen (AID 1177);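 further: cultures grown under basal conditions with no added stressor; test concentration not given here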; details: S. cerevisiae RM11-1a growth, OD600, 24 h; higher = more signal, called active from +8 up or from −8 down
[17] = growth of efflux-deficient E. coli DRC39 – strain DRC39, OD650, 24 h, E. coli filamentation inducers, primary screen (AID 1178);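 further: growth measured as culture turbidity by optical density at 650 nm; test concentration not given here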; details: E. coli DRC39 acrAB, higher = more signal, called active from +8 up or from −8 down
[18] = growth of efflux-deficient E. coli DRC39 – strain DRC39, OD650, 48 h, E. coli filamentation inducers, primary screen (AID 1179);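 further: screen aims at cell division blockers that make cells filament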; details: E. coli DRC39 delta-acrAB growth, higher = more signal, called active from +8 up or from −8 down
[19] = viability profiling in RPMI8226 myeloma cells – cell-based, resazurin fluorescence, basal, 24 h, PK04 Diversity Set, profiling panel (AID 1180); details: higher = more signal;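 further: RPMI8826 multiple myeloma cell line at 5000 cells per well; test concentration not given here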
[20] = biological target: E3 ubiquitin-protein ligase XIAP (Homo sapiens) (UniProt P98170); assay: small molecules binding XIAP protein – biophysical, small-molecule microarray, fluorescence 635 nm, primary screen (AID 1181); details: higher = more signal;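 further: score merges 667 nm emission and signal to noise over triplicate slides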
Sequence of E3 ubiquitin-protein ligase XIAP (Homo sapiens) (P98170 whole entry, looked up): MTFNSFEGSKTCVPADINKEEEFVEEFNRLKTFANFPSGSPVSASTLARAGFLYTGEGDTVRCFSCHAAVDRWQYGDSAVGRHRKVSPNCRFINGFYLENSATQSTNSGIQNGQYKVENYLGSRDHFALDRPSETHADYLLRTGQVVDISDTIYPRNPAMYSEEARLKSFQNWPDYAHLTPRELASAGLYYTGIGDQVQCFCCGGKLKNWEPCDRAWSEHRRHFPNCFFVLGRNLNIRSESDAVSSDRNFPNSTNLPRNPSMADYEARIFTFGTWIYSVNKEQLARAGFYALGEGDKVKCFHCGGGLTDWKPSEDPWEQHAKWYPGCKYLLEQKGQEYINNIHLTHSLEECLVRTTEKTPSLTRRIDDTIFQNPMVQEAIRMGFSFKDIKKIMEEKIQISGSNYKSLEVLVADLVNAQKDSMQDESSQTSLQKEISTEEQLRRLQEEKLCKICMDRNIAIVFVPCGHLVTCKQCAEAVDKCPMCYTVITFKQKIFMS

Sequence of Dihydroorotate dehydrogenase (quinone), mitochondrial (Plasmodium falciparum (isolate 3D7)) (Q08210 whole entry, looked up): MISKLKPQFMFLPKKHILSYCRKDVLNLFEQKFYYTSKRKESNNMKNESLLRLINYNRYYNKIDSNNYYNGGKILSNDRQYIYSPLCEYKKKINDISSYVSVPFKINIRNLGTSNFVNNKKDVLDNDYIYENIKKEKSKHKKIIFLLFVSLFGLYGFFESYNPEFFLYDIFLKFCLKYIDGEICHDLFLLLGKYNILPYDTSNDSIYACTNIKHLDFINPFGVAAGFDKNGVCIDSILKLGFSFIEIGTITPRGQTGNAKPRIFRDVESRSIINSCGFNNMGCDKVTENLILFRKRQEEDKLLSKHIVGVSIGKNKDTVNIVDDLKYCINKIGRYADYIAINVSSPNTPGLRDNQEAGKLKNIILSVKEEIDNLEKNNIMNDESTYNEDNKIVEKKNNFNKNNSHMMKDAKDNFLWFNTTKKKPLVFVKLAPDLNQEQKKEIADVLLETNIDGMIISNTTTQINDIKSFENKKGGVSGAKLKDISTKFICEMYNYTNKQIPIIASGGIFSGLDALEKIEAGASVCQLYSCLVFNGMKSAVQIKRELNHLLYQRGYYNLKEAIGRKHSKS

Row | SMILES | z-score [1] | z-score [2] | z-score [3] | z-score [4] | z-score [5] | z-score [6] | z-score [7] | z-score [8] | z-score [9] | z-score [10] | z-score [11] | z-score [12] | z-score [13] | composite z-score [14] | z-score [15] | z-score [16] | z-score [17] | z-score [18] | z-score [19] | composite z-score [20]
1 | C=C(CCCC)C(=O)CC[C@@H](OC(C)=O)c1ccc(OCCO)cc1 | -0.0836 | 0.997 | -0.439 | -1.97 | -1.92 | -0.338 | -0.362 (inactive) | -0.793 | -0.36 | 0.325 (inactive) | -0.603 | -2 (inactive) | -0.953 (inactive) | -1.78 (inactive) | 1.07 (inactive) | 0.662 (inactive) | 0.227 (inactive) | 0.189 (inactive) | -0.894 | -0.074
2 | CO[C@H]1O[C@H](CO)[C@@H](OC(=O)Nc2ccccc2)[C@@H]2OC(=O)[C@@H](Cc3ccccc3)C/C=C/C[C@H](Cc3ccccc3)C(=O)O[C@@H]12 | -0.255 | -0.0852 | 0.297 | 0.36 | 0.335 | -0.502 | 2.28 (inactive) | -0.532 | -1.65 | -0.869 (inactive) | -0.472 | 0.153 (inactive) | -2.22 (inactive) | -1.38 (inactive) | 0.0126 (inactive) | 1.04 (inactive) | -0.409 (inactive) | 0.582 (inactive) | -0.381 | 0.381
3 | CC(=O)NCCCC[C@@H]1NC(=O)[C@H]2C[C@@H](C(=O)NCCCCCN)[C@@H](c3ccc(O)cc3)N2C1=O | -0.754 | 0.311 | -0.926 | -0.0917 | -0.556 | -0.659 | -0.34 (inactive) | 0.135 | 0.353 | -0.0632 (inactive) | -0.508 | 1.26 (inactive) | -0.336 (inactive) | 0.538 (inactive) | -0.13 (inactive) | 1.08 (inactive) | -0.496 (inactive) | -0.696 (inactive) | -0.121 | -0.224
4 | COC(=O)[C@@]1(Cc2ccc(F)cc2)[C@H]2c3cc(C(=O)N4CCCC4)n(CCc4c[nH]c5cc(F)ccc45)c3C[C@H]2CN1C(=O)c1ccccc1 | -0.767 | -0.0351 | 0.194 | -0.234 | -1.37 | 2.18 | -1.2 (inactive) | -0.449 | -1.21 | 0.339 (inactive) | 0.182 | 1.7 (inactive) | -0.0568 (inactive) | -0.362 (inactive) | -0.815 (inactive) | 0.335 (inactive) | -0.426 (inactive) | -0.55 (inactive) | -0.162 | 0.0535
5 | CCCCC(=C=CC[C@H](O)c1cccc(OCCO)c1)C[C@H](O)c1cc(Cl)cc(Cl)c1O | 0.827 | -0.241 | 0.358 | -3.12 | -1.24 | 0.0773 | 0.309 (inactive) | -0.00147 | -1.05 | 1.57 (inactive) | 1.89 | -2.65 (inactive) | 0.356 (inactive) | 0.189 (inactive) | 0.318 (inactive) | 0.275 (inactive) | 1.07 (inactive) | 0.923 (inactive) | 0.242 | -0.206
6 | [N-]=[N+]=Nc1ccccc1C[C@]1(C(N)=O)COC(c2ccc(OCCCO)cc2)=N1 | -0.193 | 0.936 | 0.0027 | -0.286 | -0.334 | 0.253 | -0.298 (inactive) | -0.964 | -0.942 | 0.246 (inactive) | 0.978 | -0.0745 (inactive) | 0.157 (inactive) | -0.265 (inactive) | 0.398 (inactive) | -0.762 (inactive) | 0.578 (inactive) | -0.364 (inactive) | 0.177 | 0.396
7 | C[C@]1(C(=O)NC2CC2)c2ccccc2C(=O)N(Cc2cc(F)cc(C(F)(F)F)c2)[C@H]1c1ccc(CO)cc1 | -0.685 | 0.274 | 0.0046 | 0.0749 | -0.237 | 1.2 | 0.0232 (inactive) | 0.107 | -0.328 | 1.79 (inactive) | 1.53 | 0.411 (inactive) | 0.872 (inactive) | 0.712 (inactive) | -0.646 (inactive) | 1.34 (inactive) | 0.425 (inactive) | 0.401 (inactive) | 1.04 | 0.195
8 | CC[C@H]1C2=C3C(CC[C@H]4C(OCc5ccc(F)cc5C(F)(F)F)OC[C@](C)([C@@H]34)N(C(=O)OC(C)(C)C)C2)C(COC(C)=O)C1COC(C)=O (stereo not given in full) | -0.128 | -0.154 | 0.228 | -0.814 | -2.5 | 3.43 | -1.43 (inactive) | -0.555 | -1.29 | 0.226 (inactive) | -0.409 | 0.249 (inactive) | -1.04 (inactive) | -0.804 (inactive) | 0.523 (inactive) | 0.348 (inactive) | -1.26 (inactive) | -0.539 (inactive) | -0.866 | 0.48
